Screening results from PubChem.
DT40 TDP1 no CPT: qHTS for Inhibitors of human tyrosyl-DNA phosphodiesterase 1 (TDP1): qHTS in cells in absence of CPT | DT40 Tdp1-/- hTDP1 cells, no CPT, ATP luminescence, 48 h | Potency, µM (titrated, usually from 46.2 µM), inactives show top-dose activity change, negative = growth inhibition, actives largely listed as inhibitors | 420,000 tested, 15% active | AID 686978, 2013; also: potency is read from the fitted curve at half-maximal effect; % is scaled to controls: 0 for no effect and ±100 for the full control effect; nearly all actives have a fitted effect of over 55% in size
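Stably hTDP1-transfected Tdp1-null chicken DT40 cells were treated with library compounds minus camptothecin and grown for at least 48 hr at 37 °C, after which cellular ATP was quantified by luminescence.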
DRD3 agonist: agonists of human D3 dopamine receptor. P35462. D3R DiscoveRx beta-arrestin cells, luminescence, 90 min. max activation, %. 410,000 tested, 0.58% active. AID 652048; in the data active = max activation above about 30%; also: 0% is about no effect
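Agonist-mode cell screen: cells plated at 1500/well and incubated overnight at 37 °C, then exposed to library compounds for 90 min at 37 °C. Detection reagent was added for 30–60 min at room temperature, and luminescence was read.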
ClpP mod: qHTS Assay for Activators of ClpP | ATP-dependent Clp protease proteolytic subunit (Bacillus subtilis (strain 168)), P80244 | purified B. subtilis ClpP, FRET peptide cleavage, 20 min | Potency, µM (titrated, usually from 57.5 µM), for inactives: at the highest dose activity change, negative = active | 340,000 tested, 1.9% active; active = well fitted falling curve with a large enough effect; inconclusive = small, poorly fitted or top-dose-only effect; inactive = no such curve, though single readings can be large or run the other way; also: potency is read from the fitted curve at half-maximal effect; the source files actives as falling curves though it sought activators and does not explain the sign; nearly all actives have a fitted effect of over 65% in size
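Purified B. subtilis ClpP, 10 microg/mL final in Tris/HCl pH8 with KCl, BSA, glycerol and Tween-20, cleaved an Abz/nitrotyrosine-quenched decapeptide. Fluorescence (ex 320, em 430) was read at 0 and 20 min at room temperature. Delta was normalized to 5.8 microM ADEP and DMSO/no-enzyme controls.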
D3 antag: D3 dopamine receptor (human) antagonism; D3R cells, DiscoveRx beta-arrestin luminescence, antagonist mode; stronger effect = lower value; max response, negative = inhibition, %; 360,000 tested, 2.5% active; in the data active = max response below about -50%; inconclusive = no clear call, values can overlap the other calls; also: % is scaled to controls: 0 for no effect and ±100 for the full control effect
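Cells expressing the human receptor were seeded at 1500 cells/well, incubated overnight at 37 degrees C in 5% CO2, then exposed to library compounds with dopamine controls for 90 minutes at 37 degrees C before luminescent detection.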
TDP1 cell CPT: DT40-hTDP1 cell growth loss with CPT. chicken DT40 Tdp1-/-;hTDP1 cells + 20 nM CPT, ATP luminescence, 48 h. Potency, µM (series often up to 46.2 µM), for inactives: top-dose activity change, negative = growth inhibition, hits mostly inhibitors. 420,000 tested, 12% active. AID 686979; also: potency is read from the fitted curve at half-maximal effect; % is scaled to controls: 0 for no effect and ±100 for the full control effect; nearly all actives have a fitted effect of over 55% in size
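Chicken DT40 Tdp1-/- cells complemented with human TDP1, 400 cells/well, exposed to compounds plus 20 nM camptothecin for at least 48 h at 37 C; viability read as ATP content by CellTiter-Glo luminescence.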
IL-1B inflam inh: blocks inflammasome-driven IL-1 beta release | THP-1 LPS/ATP IL-1B secretion, AlphaLISA, 16 h; stronger effect = lower value | activity change, % at 57.5 µM | 360,000 tested, 4.7% active; in the data active = activity change below about -50%; inconclusive = mostly about -30% to -49%; also: % is scaled to controls: 0 for no effect and ±100 for the full control effect
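Secreted IL-1B measured by AlphaLISA bead assay after 16 h compound exposure of THP-1 cells; compounds (final up to 57.5 uM) added 1 h before LPS (250 ng/mL) and ATP (1.25 mM) stimulation; lower signal means less secretion.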
Starred values were filed as active, the others as inactive; i = inactive; ? = inconclusive; . = not tested or not shown; [ ] = another dose, or the depositor's remark. Compounds with a hit are over-represented: about 21% of the library has one in this group of screens. Unless noted, calls follow the shape of the dose curve; as a rule, active = well fitted inhibition curve with a large enough effect; inconclusive = small, poorly fitted or top-dose-only effect; inactive = flat fitted curve, though single readings scatter.

SMILES	DT40 TDP1 no CPT	DRD3 agonist	ClpP mod	D3 antag	TDP1 cell CPT	IL-1B inflam inh
CC(NC(=O)C1CCCN(S(=O)(=O)c2cccc3nonc23)C1)c1ccccc1 (centres undefined)	-21%	-30	0%	-61*	-26%	-7
COc1ccc(N2C(=O)[C@@H]3C[C@H]2CN3Cc2ccc3nccnc3c2)cc1Cl	?	.	.	.	11%[9.04 µM]	.
O=C(Nc1ccccc1N1CCN(C(=O)c2ccc(Cl)cc2)CC1)c1ccc(Br)cc1	-2%	-4	-18%	-3	?	-16
CCn1c(=O)c2ccccc2n2c(SCC(=O)NCc3cccs3)nnc12	-9%	24	-8%	5	-26%	0
O=C(O)c1cccc(CSc2ncn[nH]2)c1	29%	4	0%	4	3%	-1
CC(=O)c1ccc(NC(=O)c2ccc(S(=O)(=O)N3CCCC3)cc2)cc1	16µM*	-5	-2%	?	?	0
COCCn1c(=O)c(CCc2ccccc2)nc2cnc(Oc3ccc(OC)cc3)nc21	-19%	.	.	.	-7%	.
Cc1ccc(O)c(NC(=O)c2cc(-c3cccs3)on2)c1	-25%	4	.	-17	3%	-67*
COC(=O)C(NC(=O)c1ccccc1)c1ccccc1 (centres undefined)	3%	2	1%	17	-15%	17
CCOP(=O)(c1ccc(N(C)C)cc1)C(O)c1ccc(OC)cc1 (centres undefined)	-5%	-1	.	12	-2%	-1
CCn1c(N)c(C(=O)Nc2ccccc2C(=O)OC)sc1=S	16µM*	6	1%	2	?	34
O=C(NCCC1CCCCN1S(=O)(=O)c1ccccc1)C(=O)NCc1ccccc1F (centres undefined)	?	2	1%	-11	?	?
Cc1ccc(Cl)cc1-n1ncc2c(NCCC3=CCCCC3)ncnc21	?	2	-18%	.	16µM*	.
Cc1cc(C)c2c(NC(=O)c3ccccc3Cl)c(C(=O)NCc3ccc(Cl)cc3)sc2n1	?	4	-1%	.	?	.
CC(C)c1ccc(NC(=O)C(c2ccccc2)N2CCN(C(=O)c3ccco3)CC2)cc1 (centres undefined)	18µM*	-2	-1%	0	?	?
COc1ccccc1OC1=NS(=O)(=O)c2ccccc21	13µM*	0	-6%	-9	21µM*	-1
Cc1ccc(-c2noc(CN(C3CCCCC3)S(=O)(=O)c3ccc(F)cc3)n2)cc1	18µM*	8	-1%	.	?	.
COc1cc(C(O)c2nc(-c3ccc(F)c(Cl)c3)cs2)ccc1F (centres undefined)	?	1	1%	7	?	?
COCC(C)n1c(C)cc(C(=O)COc2ccc(N(C)S(=O)(=O)c3ccc(NC(C)=O)cc3)cc2)c1C (centres undefined)	?	4	-12%	49	?	4
O=C1CC(N2CCN(c3ccc(Cl)c(Cl)c3)CC2)C(=O)N1 (centres undefined)	-21%	-6	-1%	-12	-2%	25
CN(CCC1CCOCC1)C(=O)CC1C(=O)NCCN1Cc1c(F)cccc1Cl (centres undefined)	0%	0	-15%	-4	-16%	i
NNC(=O)c1cc2ccccc2[nH]1	-5%	-10	.	-52*	5%	71
Cc1nc2cnc(Oc3ccccc3)nc2n(C)c1=O	-17%	.	.	.	-2%	.
CCCCCCCCCCCCCCCC[n+]1ccc(/C=N/O)cc1	1.6µM*	-3	2%	0	1.6µM*	-100*
O=C1CSC(c2cccc([N+](=O)[O-])c2)N1CCN1CCCCC1 (centres undefined)	2%	0	-1%	?	6%	5
SMILES	DT40 TDP1 no CPT	DRD3 agonist	ClpP mod	D3 antag	TDP1 cell CPT	IL-1B inflam inh
CN1CCN(C(=O)c2cccc(-c3ccc4nccn4c3)c2)CC1	?	-11	-8%	12	-24%	26
Cc1ccc(C)c(N2CCN(C(=O)CC3Sc4ccccc4NC3=O)CC2)c1 (centres undefined)	16µM*	3	0%	0	18µM*	-28
CCC(Sc1nc2c(sc3ccccc32)c(=O)n1CCCC(=O)NC1CCCC1)C(=O)Nc1cccc(OC)c1 (centres undefined)	?	-12	-5%	.	-7%	.
Cc1ccccc1OCC(O)Cn1c(NCc2ccco2)nc2c1c(=O)n(C)c(=O)n2C (centres undefined)	10µM*	11	-2%	17	12µM*	19
COc1ccccc1N1CCN(C(=O)c2cnn(-c3ccc(C)c(C)c3)c2C2CCN(C(=O)OC(C)(C)C)CC2)CC1	21µM*	-7	5%	.	21µM*	.
Cc1nc(Cl)cc(N/N=C/c2ccc(O)cc2O)n1	21µM*	-6	.	0	?	-3
CCOC(=O)N1CCC(NC(=O)c2ccc3c(c2)N(Cc2ccccc2)C(=O)c2ccccc2S3=O)CC1 (centres undefined)	-2%	47*	0%	.	-1%	.
Cc1ccc(N2CCN(C(=O)c3cnn(-c4ccc(C)c(C)c4)c3C3CCNCC3)CC2)c(C)c1	6.5µM*	-19	2%	.	6.5µM*	.
COc1ccc2c(=O)c(-c3ccc(C)cc3)c(-c3ccccc3)oc2c1	7.3µM*	3	-4%	4	12µM*	0
COc1ccc(CCNc2nc3c(-c4cccc(C)c4)nnn3c3ccccc23)cc1OC	-3%	4	-13%	.	22%	.
CN1/C(=C\C(=O)C[n+]2cccc(Br)c2)C(C)(C)c2ccccc21	5.8µM*	-4	1%	-13	4.6µM*	-2
COC(=O)c1ccc(N2C(=O)CC(Sc3n[nH]c(C)n3)C2=O)cc1 (centres undefined)	5.2µM*	0	-4%	0	2.1µM*	15
CCN(C(=O)c1cccc(S(=O)(=O)N(C)C)c1)C12CC3CC(CC(C3)C1)C2	12µM*	5	.	-4	13µM*	-7
O=C(/C=C/c1ccc(Cl)cc1)N1CCN(Cc2ccccc2)CC1	?	-26	-1%	?	-14%	-75*
